Only some compounds are listed: those with a hit (about 2.5% of all), similar ones and a draw of the others.
WRN inhibitor – inhibitors of human WRN helicase | Q14191 | WRN helicase unwinding, fluorescent forked duplex, kinetic | Potency, µM (titrated, usually from 114 µM), actives largely listed as inhibitors | 0.46% of 360,000 active | AID 651768; further: nearly all actives have a fitted effect of over 55% in size
Target sequence (Q14191 whole entry, looked up): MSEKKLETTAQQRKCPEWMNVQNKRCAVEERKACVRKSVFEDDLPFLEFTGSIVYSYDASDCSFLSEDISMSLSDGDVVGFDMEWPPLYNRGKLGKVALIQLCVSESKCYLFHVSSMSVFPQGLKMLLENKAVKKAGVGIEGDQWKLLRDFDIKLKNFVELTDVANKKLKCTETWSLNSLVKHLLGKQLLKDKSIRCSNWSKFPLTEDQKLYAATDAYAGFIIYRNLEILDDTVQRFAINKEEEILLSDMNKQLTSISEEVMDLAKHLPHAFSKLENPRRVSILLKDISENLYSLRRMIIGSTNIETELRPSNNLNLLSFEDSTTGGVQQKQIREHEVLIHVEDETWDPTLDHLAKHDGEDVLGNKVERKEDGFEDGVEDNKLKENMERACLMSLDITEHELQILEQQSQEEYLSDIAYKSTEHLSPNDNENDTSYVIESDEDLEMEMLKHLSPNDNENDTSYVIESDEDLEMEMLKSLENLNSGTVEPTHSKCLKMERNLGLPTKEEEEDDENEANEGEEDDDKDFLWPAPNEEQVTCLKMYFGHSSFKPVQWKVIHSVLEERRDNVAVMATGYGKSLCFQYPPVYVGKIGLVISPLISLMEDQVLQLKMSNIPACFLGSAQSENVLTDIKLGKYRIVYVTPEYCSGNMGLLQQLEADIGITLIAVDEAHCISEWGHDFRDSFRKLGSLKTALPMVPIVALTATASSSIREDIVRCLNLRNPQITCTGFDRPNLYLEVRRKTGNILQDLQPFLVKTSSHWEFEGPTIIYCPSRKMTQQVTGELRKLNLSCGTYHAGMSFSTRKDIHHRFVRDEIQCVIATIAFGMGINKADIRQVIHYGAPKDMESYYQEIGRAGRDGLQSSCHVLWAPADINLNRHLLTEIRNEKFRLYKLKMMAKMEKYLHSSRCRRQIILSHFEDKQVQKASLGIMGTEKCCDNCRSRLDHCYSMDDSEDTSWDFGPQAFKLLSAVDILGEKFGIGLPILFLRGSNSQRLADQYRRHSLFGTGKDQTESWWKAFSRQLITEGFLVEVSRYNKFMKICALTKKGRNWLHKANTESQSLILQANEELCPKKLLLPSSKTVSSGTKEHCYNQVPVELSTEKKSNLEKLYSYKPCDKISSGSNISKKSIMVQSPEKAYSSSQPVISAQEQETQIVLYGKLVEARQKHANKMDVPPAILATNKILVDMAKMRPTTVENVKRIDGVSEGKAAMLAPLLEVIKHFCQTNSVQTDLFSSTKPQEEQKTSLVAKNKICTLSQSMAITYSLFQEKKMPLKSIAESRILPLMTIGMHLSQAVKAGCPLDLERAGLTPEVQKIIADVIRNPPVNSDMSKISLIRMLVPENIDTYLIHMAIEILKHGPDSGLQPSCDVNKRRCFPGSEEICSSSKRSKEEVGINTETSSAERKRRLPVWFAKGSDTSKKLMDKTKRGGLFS
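WRN at 20 nM final preincubated with compound 15 min at room temperature; reaction started with 100 nM fluorophore/quencher forked duplex oligonucleotide and 2 mM ATP final. Unwinding followed kinetically by red fluorescence (ex 525, em 598 nm).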
POLK inh – DNA polymerase kappa (human) inhibition | purified Pol kappa, fluorescent DNA synthesis assay, 10 min | 0.53% of 400,000 active | Potency, µM (series often up to 107 µM), usual class: inhibitors | Q9UBT6
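Readout: fluorescence, taken kinetically at 0 and 10 min. Conditions: 10 nM Pol kappa, 15 min RT compound preincubation, 50 nM substrate final. Controls: enzyme-free buffer wells.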
Pol iota inh – DNA polymerase iota (human) inhibition. AID 588590. Q9UNA4. Pol iota fluorescent replication assay, 10 min. 1% of 390,000 active. Potency, µM (doses to about 115 µM), actives largely listed as inhibitors
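Pol iota at 10 nM preincubated 15 min with compounds at room temperature; reaction started with fluorescent substrate, 50 nM final. Fluorescence read kinetically at 0 and 10 min; buffer-only wells as negative control.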
POLB inh – DNA polymerase beta (human) inhibition | P06746 | Pol beta primer extension/strand displacement, fluorescence kinetic | Potency, µM (top dose mostly 114 µM), hits mostly inhibitors | 1.3% of 340,000 active
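Pol beta (10 nM) and compounds were preincubated 15 min at room temperature, then 50 nM substrate (final) started primer extension/strand displacement. Reads were taken at 0 and 10 min; concentration-response data were fitted to a four-parameter Hill equation.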
L3MBTL1 inh – inhibitors of human L3MBTL1 | Q9Y468 | AlphaScreen L3MBTL1–H3K9me1 peptide binding | Potency, µM (series often up to 57.1 µM), most hits filed as inhibitors | 0.66% of 230,000 active | AID 485360; further: nearly all actives have a fitted effect of over 60% in size
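AlphaScreen assay: L3MBTL1 (50 nM final) was preincubated 30 min at room temperature with biotinylated H3(1-15)K9me1 peptide (75 nM final), then 30 min with library compounds; streptavidin donor and nickel chelate acceptor beads (10 ug/mL final) added, 30 min dark.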
POLH inh – inhibitors of human DNA polymerase eta; recombinant Pol eta, fluorescent DNA replication assay; 1.2% of 390,000 active; Potency, µM (highest dose often 114 µM), hits mostly inhibitors; Q9Y253
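Pol eta (10 nM) was preincubated with compounds for 15 min at room temperature, after which fluorescent replication substrate (50 nM final) was added to start the reaction. Fluorescence was read kinetically at 0 and 10 min.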
Of the large screens only hits and unclear results are named; the others gave an inactive call. The call rests on the fitted dose curve; in most records, active means well fitted curve in the direction sought with a large enough effect; inconclusive means small, poorly fitted or top-dose-only effect, or another doubt; inactive means no such curve, though single readings can be large; an effect the other way counts as inactive or inconclusive.

O=Cc1cn(Cc2ccc(Br)cc2)c2ccccc12	none (no result: L3MBTL1 inh)
COc1cc(N2CCOCC2)ccc1/C=C1\C(=O)NC(=O)N(Cc2cccs2)C1=O	WRN inhibitor 50µM, Pol iota inh inconclusive (no result: L3MBTL1 inh)
CCC(C)/C=C(C)/C=C/C1=CC2=C(Cl)C(=O)C(C)(OC(C)=O)C(=O)C2=CO1 (stereo not drawn)	Pol iota inh inconclusive, L3MBTL1 inh inconclusive
C[C@]12CC[C@@H]3c4ccc(OC(=O)N(CCCl)CCCl)cc4CC[C@H]3[C@@H]1CC[C@@H]2O	POLK inh 8.9µM (no result: WRN inhibitor, Pol iota inh, POLB inh, L3MBTL1 inh, POLH inh)
O=C1NC(=O)C(=Cc2ccc(-c3ccc(Cl)cc3)o2)C(=O)N1	Pol iota inh 11µM, POLH inh 79µM
CCOC(=O)C1CCN(/C=C2/C(=O)NC(=O)N(Cc3ccco3)C2=O)CC1	WRN inhibitor inconclusive, POLK inh 35µM, Pol iota inh 18µM, POLB inh 22µM, L3MBTL1 inh 14µM, POLH inh 7.1µM
O=C1c2ccccc2C(=O)N1SC1CCCCC1	WRN inhibitor 50µM, Pol iota inh inconclusive
O=C1NC(=O)C(=Cc2ccc(Sc3ccccc3)o2)C(=O)N1	WRN inhibitor 11µM, Pol iota inh inconclusive, POLH inh inconclusive
CC(=O)O[C@H]1C[C@@H](O[C@@H]2[C@H](C)O[C@H](O[C@@H]3[C@H](C)O[C@H](O[C@@H]4CC[C@@]5(C)[C@@H](CC[C@]6(C)[C@]5(C)C[C@H](O)[C@]5(C)[C@@H](C7=CC(=O)OC7)CC[C@@]56O)C4)C[C@@H]3O)C[C@@H]2O)O[C@@H](C)[C@H]1O[C@H]1O[C@@H](CO)[C@@H](O)[C@@H](O)[C@@H]1O	none (no result: WRN inhibitor, Pol iota inh, POLB inh, L3MBTL1 inh, POLH inh)
O=C1NC(=O)C(=Cc2ccc(-c3ccc(F)cc3O)o2)C(=O)N1	Pol iota inh inconclusive, L3MBTL1 inh inconclusive, POLH inh 71µM
C=C(C)C1CCC(C)=CC1c1c(OC)cc(C)cc1OC (stereo not drawn)	none (no result: WRN inhibitor, Pol iota inh, POLB inh, L3MBTL1 inh, POLH inh)
NNc1n[nH]c(=S)n1N	Pol iota inh 16µM (no result: L3MBTL1 inh)
COc1cc(N2CCOCC2)ccc1C=C1C(=O)NC(=O)NC1=O	Pol iota inh inconclusive, POLB inh inconclusive
CC(C)C[C@H]1C(=O)N2CCC[C@H]2[C@]2(O)O[C@](NC(=O)[C@@H]3C=C4c5cccc6[nH]cc(c56)C[C@H]4N(C)C3)(C(C)C)C(=O)N12	Pol iota inh 11µM (no result: POLB inh)
CN(C)c1ccc(CCN2CCOCC2)cc1	none (no result: POLB inh)
COc1ccc(N2C(=O)/C(=C/c3cc(C)n(-c4ccc(C)cn4)c3C)C(=O)NC2=S)c(OC)c1	L3MBTL1 inh inconclusive, POLH inh inconclusive
CC1Oc2cc3c(-c4c(O)cc(O)c5c(O)c6c(cc45)OC(C)C(C)C6=O)c(O)cc(O)c3c(O)c2C(=O)C1C (stereo not drawn)	WRN inhibitor 63µM, POLK inh 35µM, Pol iota inh 4µM, POLB inh 35µM, L3MBTL1 inh 2µM, POLH inh 7.1µM
CC1(C)C[C@H]2C=C(C=O)[C@]3(C=O)C[C@]3(C)[C@H]2C1	POLK inh inconclusive, Pol iota inh 45µM, POLB inh 20µM
CN1C(=O)/C(=C/c2ccc(Cl)s2)C(=O)NC1=S	WRN inhibitor 14µM, Pol iota inh inconclusive, POLH inh inconclusive
CC(=O)O[C@@H]1CN2CCC1CC2	none (no result: WRN inhibitor, Pol iota inh, POLB inh, L3MBTL1 inh, POLH inh)
CCN1C(=O)/C(=C\c2ccc([N+](=O)[O-])s2)C(=O)NC1=S	POLB inh 4.5µM (no result: WRN inhibitor, POLK inh, Pol iota inh, L3MBTL1 inh, POLH inh)
CN1C(=O)/C(=C\c2ccc(N3CCCCCC3)cc2)C(=O)NC1=S	none
O=C1c2cccc3cccc(c23)C(=O)N1CCN1CCN(C(=S)Nc2ccccc2)CC1	Pol iota inh inconclusive, POLH inh inconclusive
Cc1cc(OCC(=O)N2CCN(CCc3ccncc3)CC2)cc(C)c1Cl	Pol iota inh inconclusive (no result: WRN inhibitor, L3MBTL1 inh)
N#CC1=C(N)Oc2n[nH]c(-c3cccs3)c2C1c1ccsc1 (stereo not drawn)	WRN inhibitor inconclusive, POLB inh inconclusive, POLH inh inconclusive
Cc1ccc(/C=C2\C(=O)NC(=O)N(CCc3ccc(F)cc3)C2=O)o1	Pol iota inh inconclusive, L3MBTL1 inh inconclusive
NC(=O)c1cn(C2CCCCC2)c2ccccc2c1=O	none (no result: L3MBTL1 inh)
CO/C1=C\C(C)=C\[C@@H](C)[C@@H](O)[C@@H](C)C/C(C)=C/C=C\[C@H](OC)C([C@@H](C)[C@@H](O)[C@H](C)[C@@]2(O)C[C@@H](O)[C@H](C)C(C(C)C)O2)OC1=O (stereo partly drawn)	none (no result: WRN inhibitor, Pol iota inh, POLB inh, L3MBTL1 inh, POLH inh)
CN1CCc2cc(O)cc3c2C1Cc1ccc(O)c(O)c1-3 (stereo not drawn)	Pol iota inh 16µM (no result: WRN inhibitor, L3MBTL1 inh)
COc1cc(N2CCOCC2)ccc1/C=C1\C(=O)NC(=O)N(Cc2ccc3c(c2)OCO3)C1=O	WRN inhibitor 50µM (no result: L3MBTL1 inh)
N#CC1=C(N)Oc2n[nH]c(-c3cccs3)c2C1c1ccco1 (stereo not drawn)	Pol iota inh 13µM, POLH inh inconclusive
CCOC(=O)CCCc1cc[c]([Sb](=[O])([OH])[OH])cc1	POLK inh 0.71µM, Pol iota inh 1µM (no result: WRN inhibitor, POLB inh, L3MBTL1 inh, POLH inh)
O=[N+]([O-])c1ccc(N(CCO)CCO)c2c1no[n+]2[O-]	POLH inh 28µM (no result: POLK inh, Pol iota inh, POLB inh, L3MBTL1 inh)
Cc1ccccc1-n1nc(C)c2c1NC(=O)CSC2c1ccc(Cl)cc1 (stereo not drawn)	none (no result: WRN inhibitor, L3MBTL1 inh, POLH inh)
CC(=O)O[C@H]1[C@H]2O[C@]23[C@@H]2CC[C@]4(O)C[C@@H](O)CC[C@]4(C)C2CC[C@]3(C)[C@H]1c1ccc(=O)oc1 (stereo partly drawn)	none (no result: POLB inh)
COC(=O)C1=C(c2ccc3ccccc3c2)C[C@@H]2CC[C@H]1N2C(=O)NCC1CC1	none (no result: POLB inh)
CNC(C)C1CC[C@H](N)[C@@H](OC2C(N)C[C@H](N)[C@@H](OC3OC[C@](C)(O)C(NC)[C@H]3O)C2O)O1 (stereo partly drawn)	none (no result: WRN inhibitor, Pol iota inh, POLB inh, L3MBTL1 inh, POLH inh)
CCOP(=O)(/C=C(\Cl)c1ccccc1)C(O)c1ccc(F)cc1 (stereo not drawn)	none (no result: L3MBTL1 inh)
COc1ccc2c(c[n+](C)c3c4cc5c(cc4ccc23)OCO5)c1OC	Pol iota inh inconclusive, POLB inh 28µM, POLH inh inconclusive (no result: WRN inhibitor, L3MBTL1 inh)
COc1ccc(/C=C2/C(=O)NC(=O)N(Cc3ccco3)C2=O)cc1	POLB inh 10µM, L3MBTL1 inh 8.9µM (no result: WRN inhibitor, POLK inh, Pol iota inh, POLH inh)
CC(C)CCNC(=O)CN1C(=O)CN=C(c2ccccc2)c2ccccc21	none (no result: L3MBTL1 inh)
O=P(/C=C1\OCc2ccccc21)(Oc1ccccc1)Oc1ccccc1	none (no result: POLK inh, Pol iota inh, POLB inh, L3MBTL1 inh, POLH inh)
COC(=O)C1=C(C(=O)OC)SC2(S1)C(C(=O)OC)=C(C(=O)OC)Sc1c2ssc1=O	WRN inhibitor 13µM (no result: POLB inh, L3MBTL1 inh)

Screens (PubChem BioAssay)
